{
  "source": "paper PMC5700166",
  "experiment_in_all_cases": "protein-binding microarray (PBM); PBM: ~300 nM protein, 6 mM HEPES pH 7.8, 80 mM KCl, 0.5 mM EDTA, 0.5 mM EGTA, 6% glycerol, 35 ng/ul poly-dIdC, 1% milk, 1 h, room temperature; Ap Aiptasia and Nv Nematostella (sea anemones) / Co Capsaspora / Aq Amphimedon (sponge) / Dm Drosophila / Hu human; RHD is the Rel homology domain; high values mean tight binding",
  "conditions_in_all_cases": "dsDNA, one strand shown",
  "key": {"[1]": {"biological_target": "T1, GST-Nv-NF-kB (Cys allele) (Nematostella vectensis, UniProt E5G601 2-411)", "T1 sequence": "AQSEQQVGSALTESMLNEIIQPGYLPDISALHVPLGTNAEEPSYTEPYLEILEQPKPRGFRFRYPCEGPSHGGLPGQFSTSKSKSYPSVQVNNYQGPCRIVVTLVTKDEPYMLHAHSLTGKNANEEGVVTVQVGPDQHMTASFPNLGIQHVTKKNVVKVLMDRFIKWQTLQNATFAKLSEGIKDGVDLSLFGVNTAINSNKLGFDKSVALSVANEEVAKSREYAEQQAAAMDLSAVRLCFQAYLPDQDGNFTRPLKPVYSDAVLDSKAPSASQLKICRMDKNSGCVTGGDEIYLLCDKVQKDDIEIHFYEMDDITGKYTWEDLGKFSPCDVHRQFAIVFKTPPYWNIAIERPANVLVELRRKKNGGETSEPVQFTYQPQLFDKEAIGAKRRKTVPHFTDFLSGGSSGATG"}, "GST-Co-NF-kB": {"biological_target": "T2, GST-Co-NF-kB (Capsaspora owczarzaki, UniProt F1ARL5 200-546)", "T2 sequence": "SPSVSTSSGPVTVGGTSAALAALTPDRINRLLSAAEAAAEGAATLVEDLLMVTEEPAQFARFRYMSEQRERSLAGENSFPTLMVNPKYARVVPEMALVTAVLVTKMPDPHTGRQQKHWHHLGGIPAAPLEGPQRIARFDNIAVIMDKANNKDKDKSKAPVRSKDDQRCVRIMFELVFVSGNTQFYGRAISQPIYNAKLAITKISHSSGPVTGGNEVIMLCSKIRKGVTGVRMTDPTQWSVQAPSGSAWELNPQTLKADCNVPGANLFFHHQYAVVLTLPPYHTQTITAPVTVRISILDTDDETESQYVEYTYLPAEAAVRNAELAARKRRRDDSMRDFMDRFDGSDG"}, "GST-Ap-NF-kB RHD": {"biological_target": "T3, GST-Ap-NF-kB RHD (Exaiptasia pallida (Aiptasia), UniProt A0A913YAJ5 2-422)", "T3 sequence": "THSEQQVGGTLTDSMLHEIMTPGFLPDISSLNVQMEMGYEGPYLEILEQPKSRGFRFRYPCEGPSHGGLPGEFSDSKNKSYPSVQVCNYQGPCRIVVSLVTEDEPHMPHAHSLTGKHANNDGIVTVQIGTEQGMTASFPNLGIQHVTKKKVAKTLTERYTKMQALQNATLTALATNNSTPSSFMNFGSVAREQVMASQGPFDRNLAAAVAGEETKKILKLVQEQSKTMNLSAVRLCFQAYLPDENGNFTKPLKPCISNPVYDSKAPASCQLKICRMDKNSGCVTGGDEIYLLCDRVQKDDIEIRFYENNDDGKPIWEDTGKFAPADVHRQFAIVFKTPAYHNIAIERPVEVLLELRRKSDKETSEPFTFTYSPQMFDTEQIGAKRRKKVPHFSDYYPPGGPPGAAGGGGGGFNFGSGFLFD"}, "GST-Dm-Relish": {"biological_target": "T4, GST-Dm-Relish (Drosophila melanogaster, UniProt Q94527 99-473)", "T4 sequence": "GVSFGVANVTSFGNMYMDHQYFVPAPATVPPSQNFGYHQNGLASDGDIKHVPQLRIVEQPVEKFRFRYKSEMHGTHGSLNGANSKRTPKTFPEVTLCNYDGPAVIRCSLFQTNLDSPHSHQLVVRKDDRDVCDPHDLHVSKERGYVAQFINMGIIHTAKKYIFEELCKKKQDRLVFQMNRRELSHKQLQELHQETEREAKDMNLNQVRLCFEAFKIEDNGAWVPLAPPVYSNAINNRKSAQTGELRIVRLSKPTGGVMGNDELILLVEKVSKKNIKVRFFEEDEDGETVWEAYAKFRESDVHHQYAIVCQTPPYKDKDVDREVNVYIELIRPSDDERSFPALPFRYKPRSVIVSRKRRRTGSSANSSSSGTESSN"}, "[2]": {"biological_target": "T5, GST-Nv-NF-kB (Ser allele) (Nematostella vectensis, UniProt A7UNT2 2-411)", "T5 sequence": "T1 sequence with Q21R, C66S, S207N, E215Q, V217A, E225K, A268E, D399E"}},
  "note": "Positions count from the first letter of the chain named.",
  "data": [
    {"sequence": "CCGATTAACATCAGCATTCCCAATGATGTTAATCGGGTCTTGATTCGCTTGACGCTGCTG", "values": [
      {"measurement": "binding signal", "setting": "[1]", "value": 1.29, "unit": "z-score"},
      {"measurement": "binding signal", "setting": "GST-Co-NF-kB", "value": 1.08, "unit": "z-score"}
    ]},
    {"sequence": "CCGATTAACATCACCCGCGCTCATGATGTTAATCGGGTCTTGATTCGCTTGACGCTGCTG", "values": [
      {"measurement": "binding signal", "setting": "GST-Ap-NF-kB RHD", "value": 1.32, "unit": "z-score"},
      {"measurement": "binding signal", "setting": "GST-Dm-Relish", "value": 1.06, "unit": "z-score"}
    ]},
    {"sequence": "CCGATTAACATCACCTTCTTTACTGATGTTAATCGGGTCTTGATTCGCTTGACGCTGCTG", "values": [
      {"measurement": "binding signal", "setting": "GST-Co-NF-kB", "value": 1.57, "unit": "z-score"}
    ]},
    {"sequence": "CCGATTAACATCAGGGAGCCGTATGATGTTAATCGGGTCTTGATTCGCTTGACGCTGCTG", "values": [
      {"measurement": "binding signal", "setting": "GST-Ap-NF-kB RHD", "value": 1.18, "unit": "z-score"}
    ]},
    {"sequence": "CCGATTAACATCAAGTACCAGGGTGATGTTAATCGGGTCTTGATTCGCTTGACGCTGCTG", "values": [
      {"measurement": "binding signal", "setting": "GST-Ap-NF-kB RHD", "value": 1.05, "unit": "z-score"}
    ]},
    {"sequence": "CCGATTAACATCAGGTAATATATTGATGTTAATCGGGTCTTGATTCGCTTGACGCTGCTG", "values": [
      {"measurement": "binding signal", "setting": "[2]", "value": 2.14, "unit": "z-score"}
    ]},
    {"sequence": "CCGATTAACATCAGTACCTCGTATGATGTTAATCGGGTCTTGATTCGCTTGACGCTGCTG", "values": [
      {"measurement": "binding signal", "setting": "[2]", "value": 1.04, "unit": "z-score"}
    ]},
    {"sequence": "CCGATTAACATCAGTGGTACTTGTGATGTTAATCGGGTCTTGATTCGCTTGACGCTGCTG", "values": [
      {"measurement": "binding signal", "setting": "[2]", "value": 1.44, "unit": "z-score"},
      {"measurement": "binding signal", "setting": "GST-Dm-Relish", "value": 1.25, "unit": "z-score"}
    ]},
    {"sequence": "CCGATTAACATCACCCCGAACGCTGATGTTAATCGGGTCTTGATTCGCTTGACGCTGCTG", "values": [
      {"measurement": "binding signal", "setting": "GST-Ap-NF-kB RHD", "value": 1.59, "unit": "z-score"},
      {"measurement": "binding signal", "setting": "GST-Co-NF-kB", "value": 2.02, "unit": "z-score"}
    ]},
    {"sequence": "CCGATTAACATCACCCCCCCCCCTGATGTTAATCGGGTCTTGATTCGCTTGACGCTGCTG", "values": [
      {"measurement": "binding signal", "setting": "GST-Ap-NF-kB RHD", "value": 5.35, "unit": "z-score"},
      {"measurement": "binding signal", "setting": "GST-Co-NF-kB", "value": 7.37, "unit": "z-score"},
      {"measurement": "binding signal", "setting": "GST-Dm-Relish", "value": 4.97, "unit": "z-score"}
    ]},
    {"sequence": "CCGATTAACATCAACCCCCCCCCTGATGTTAATCGGGTCTTGATTCGCTTGACGCTGCTG", "values": [
      {"measurement": "binding signal", "setting": "GST-Ap-NF-kB RHD", "value": 5.71, "unit": "z-score"},
      {"measurement": "binding signal", "setting": "[2]", "value": 4.2, "unit": "z-score"},
      {"measurement": "binding signal", "setting": "GST-Co-NF-kB", "value": 5.49, "unit": "z-score"},
      {"measurement": "binding signal", "setting": "GST-Dm-Relish", "value": 5.26, "unit": "z-score"}
    ]},
    {"sequence": "CCGATTAACATCATCGCGGGTAGTGATGTTAATCGGGTCTTGATTCGCTTGACGCTGCTG", "values": [
      {"measurement": "binding signal", "setting": "GST-Co-NF-kB", "value": 1.37, "unit": "z-score"}
    ]},
    {"sequence": "CCGATTAACATCACGGTGTGGGTTGATGTTAATCGGGTCTTGATTCGCTTGACGCTGCTG", "values": [
      {"measurement": "binding signal", "setting": "GST-Co-NF-kB", "value": 1.37, "unit": "z-score"}
    ]},
    {"sequence": "CCGATTAACATCAATTTGGGAAATGATGTTAATCGGGTCTTGATTCGCTTGACGCTGCTG", "values": [
      {"measurement": "binding signal", "setting": "[1]", "value": 2.58, "unit": "z-score"},
      {"measurement": "binding signal", "setting": "GST-Co-NF-kB", "value": 1.92, "unit": "z-score"}
    ]},
    {"sequence": "CCGATTAACATCAATAGTACCGATGATGTTAATCGGGTCTTGATTCGCTTGACGCTGCTG", "values": [
      {"measurement": "binding signal", "setting": "GST-Ap-NF-kB RHD", "value": 1.43, "unit": "z-score"},
      {"measurement": "binding signal", "setting": "[1]", "value": 1.03, "unit": "z-score"},
      {"measurement": "binding signal", "setting": "[2]", "value": 3, "unit": "z-score"}
    ]},
    {"sequence": "CCGATTAACATCACACTGTTCAGTGATGTTAATCGGGTCTTGATTCGCTTGACGCTGCTG", "values": [
      {"measurement": "binding signal", "setting": "[2]", "value": 1.06, "unit": "z-score"}
    ]},
    {"sequence": "CCGATTAACATCACCCCCCCCCATGATGTTAATCGGGTCTTGATTCGCTTGACGCTGCTG", "values": [
      {"measurement": "binding signal", "setting": "GST-Ap-NF-kB RHD", "value": 4.92, "unit": "z-score"},
      {"measurement": "binding signal", "setting": "[2]", "value": 3.7, "unit": "z-score"},
      {"measurement": "binding signal", "setting": "GST-Co-NF-kB", "value": 7.08, "unit": "z-score"},
      {"measurement": "binding signal", "setting": "GST-Dm-Relish", "value": 5.37, "unit": "z-score"}
    ]},
    {"sequence": "CCGATTAACATCAGCTTGGGAAATGATGTTAATCGGGTCTTGATTCGCTTGACGCTGCTG", "values": [
      {"measurement": "binding signal", "setting": "[1]", "value": 1.84, "unit": "z-score"},
      {"measurement": "binding signal", "setting": "GST-Co-NF-kB", "value": 2.33, "unit": "z-score"}
    ]},
    {"sequence": "CCGATTAACATCAAGGGGGGGGGTGATGTTAATCGGGTCTTGATTCGCTTGACGCTGCTG", "values": [
      {"measurement": "binding signal", "setting": "GST-Ap-NF-kB RHD", "value": 5.14, "unit": "z-score"},
      {"measurement": "binding signal", "setting": "GST-Co-NF-kB", "value": 7.25, "unit": "z-score"},
      {"measurement": "binding signal", "setting": "GST-Dm-Relish", "value": 5.34, "unit": "z-score"}
    ]},
    {"sequence": "CCGATTAACATCACTAGGTAGTCTGATGTTAATCGGGTCTTGATTCGCTTGACGCTGCTG", "values": [
      {"measurement": "binding signal", "setting": "[2]", "value": 1.04, "unit": "z-score"}
    ]},
    {"sequence": "CCGATTAACATCACTAGGCGGGATGATGTTAATCGGGTCTTGATTCGCTTGACGCTGCTG", "values": [
      {"measurement": "binding signal", "setting": "GST-Ap-NF-kB RHD", "value": 1.56, "unit": "z-score"},
      {"measurement": "binding signal", "setting": "GST-Co-NF-kB", "value": 1.92, "unit": "z-score"}
    ]},
    {"sequence": "CCGATTAACATCAATTAGGTGGGTGATGTTAATCGGGTCTTGATTCGCTTGACGCTGCTG", "values": [
      {"measurement": "binding signal", "setting": "GST-Ap-NF-kB RHD", "value": 1.19, "unit": "z-score"},
      {"measurement": "binding signal", "setting": "GST-Co-NF-kB", "value": 1.13, "unit": "z-score"}
    ]},
    {"sequence": "CCGATTAACATCAAGATTAGGGATGATGTTAATCGGGTCTTGATTCGCTTGACGCTGCTG", "values": [
      {"measurement": "binding signal", "setting": "GST-Ap-NF-kB RHD", "value": 1.31, "unit": "z-score"}
    ]},
    {"sequence": "CCGATTAACATCAACCCCAGCTCTGATGTTAATCGGGTCTTGATTCGCTTGACGCTGCTG", "values": [
      {"measurement": "binding signal", "setting": "GST-Ap-NF-kB RHD", "value": 1.01, "unit": "z-score"},
      {"measurement": "binding signal", "setting": "[1]", "value": 1.21, "unit": "z-score"},
      {"measurement": "binding signal", "setting": "GST-Co-NF-kB", "value": 1.8, "unit": "z-score"},
      {"measurement": "binding signal", "setting": "GST-Dm-Relish", "value": 1.14, "unit": "z-score"}
    ]}
  ]
}
